For four compounds, Potency results are on record in PubChem BioAssay (NCATS).

Records with an inconclusive call do not appear. Calls of active or inactive are those of the source. The call rests on the fitted dose curve; in most records, active means well fitted inhibition curve with a large enough effect; inconclusive means small, poorly fitted or top-dose-only effect; inactive means flat fitted curve, though single readings scatter.
Potency means the concentration at half of the fitted maximal effect.

The target in the first experiment is Dual specificity protein kinase CLK4 (Homo sapiens) (UniProt Q9HAZ1). Description: qHTS Assay for Inhibitors of CDC-like Kinase 4 (Kinase-Glo Assay) (AID 1770). Further: nearly all actives have a fitted effect of over 65% in size. Conditions: recombinant Clk4, Kinase-Glo ATP depletion luminescence; series mostly up to 66.7 µM. Put shortly: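 Recombinant human Clk4 (25 nM) phosphorylated RS repeat peptide (100 uM) with 1 uM ATP in Tris pH 7.5/MgCl2/EGTA/DTT/Triton buffer for 4.5 h at room temperature. Residual ATP was quantified by Kinase-Glo luciferase luminescence.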
Dual specificity protein kinase CLK4 (Homo sapiens), sequence (Q9HAZ1 whole entry, looked up): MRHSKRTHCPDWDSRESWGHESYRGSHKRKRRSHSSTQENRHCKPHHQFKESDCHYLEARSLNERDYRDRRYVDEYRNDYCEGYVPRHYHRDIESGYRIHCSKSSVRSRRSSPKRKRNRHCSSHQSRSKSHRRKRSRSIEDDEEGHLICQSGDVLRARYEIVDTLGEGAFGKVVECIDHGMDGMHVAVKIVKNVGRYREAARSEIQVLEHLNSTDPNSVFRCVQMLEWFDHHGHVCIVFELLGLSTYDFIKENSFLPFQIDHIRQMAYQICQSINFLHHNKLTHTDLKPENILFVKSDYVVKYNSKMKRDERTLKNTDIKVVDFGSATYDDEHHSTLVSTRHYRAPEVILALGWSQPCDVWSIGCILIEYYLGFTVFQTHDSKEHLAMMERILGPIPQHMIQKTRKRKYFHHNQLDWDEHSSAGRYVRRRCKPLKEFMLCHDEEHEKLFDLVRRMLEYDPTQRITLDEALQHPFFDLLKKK
(In general: In qHTS, concentration-response curves come from the screen itself.)
With `COc1ccc2[nH]cc(CCNc3ncnc4ccc(-c5ccc6c(c5)OCO6)cc34)c2c1`, the Potency is 0.316 µM (active).

Take `COc1cccc(-c2cc(NCCc3c[nH]c4ccc(OC)cc34)ncn2)c1`: the Potency is 4.47 µM (active).

On to `COc1ccccc1CNc1ncnc2ccc(-c3ccccc3C#N)cc12`, for which the Potency was 6.31 µM (active).

Turning to `Cc1ccccc1-c1ccc2ncnc(N(C)C)c2c1`, the Potency was 15.8 µM (active).

The next experiment has the same target. In words: qHTS Assay for Inhibitors of CDC-like Kinase 4 (ADP-Glo Assay) (AID 1771). Further: nearly all actives have a fitted effect of over 70% in size. The following applies: recombinant CLK4, ADP-Glo luminescence; series mostly up to 80 µM. In outline: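 25 nM Clk4 with 100 uM RS repeat peptide and 1 uM ATP (final) in buffer with 2 mM MgCl2, 0.5 mM EGTA, 2.5 mM DTT, 0.01% Triton X-100; 1 h at room temperature; ADP-Glo luminescence for ADP formed.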
As for `COc1ccc2[nH]cc(CCNc3ncnc4ccc(-c5ccc6c(c5)OCO6)cc34)c2c1`, the Potency is 0.282 µM (active).

On to `COc1cccc(-c2cc(NCCc3c[nH]c4ccc(OC)cc34)ncn2)c1`, for which the Potency is 12.6 µM (active).

Regarding `COc1ccccc1CNc1ncnc2ccc(-c3ccccc3C#N)cc12`, the Potency is 7.94 µM (active).

Consider `Cc1ccccc1-c1ccc2ncnc(N(C)C)c2c1`, for which the Potency is 28.2 µM (active).
